This is part of a sample that, as a whole, favours compounds with a hit. Of some 83,000 tested, about 20% had one in any assay.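 Results are percent growth after 48 hours of single-concentration exposure. 100 means growth as in untreated cells, lower positive values show inhibition; negative values down to -100 show cell death.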 A number with no mark means an inactive call. Active and inactive are the calls of the source. Rule for the calls: active = growth percent below 10; inactive = the rest.
Tests used:
Experiment in all cases: NCI-60 one-dose screen, 48 h (100 = growth as untreated, 0 = no growth, -100 = all killed)
Details in all cases: 10 µM unless noted
SR leukemia = test system: SR leukemia
RPMI-8226 leukemia = test system: RPMI-8226 leukemia
OVCAR-8 ovarian = test system: OVCAR-8 ovarian
OVCAR-5 ovarian = test system: OVCAR-5 ovarian
OVCAR-4 ovarian = test system: OVCAR-4 ovarian
SK-OV-3 ovarian = test system: SK-OV-3 ovarian
IGROV1 ovarian = test system: IGROV1 ovarian
OVCAR-3 ovarian = test system: OVCAR-3 ovarian
HS 578T breast = test system: HS 578T breast
NCI/ADR-RES ovarian = test system: NCI/ADR-RES ovarian
T-47D breast = test system: T-47D breast
BT-549 breast = test system: BT-549 breast
MDA-MB-435 melanoma = test system: MDA-MB-435 melanoma
SW-620 colon = test system: SW-620 colon
MCF7 breast = test system: MCF7 breast
HCT-116 colon = test system: HCT-116 colon
HCC-2998 colon = test system: HCC-2998 colon
KM12 colon = test system: KM12 colon

Compound | growth (SR leukemia) | growth (RPMI-8226 leukemia) | growth (OVCAR-8 ovarian) | growth (OVCAR-5 ovarian) | growth (OVCAR-4 ovarian) | growth (SK-OV-3 ovarian) | growth (IGROV1 ovarian) | growth (OVCAR-3 ovarian) | growth (HS 578T breast) | growth (NCI/ADR-RES ovarian) | growth (T-47D breast) | growth (BT-549 breast) | growth (MDA-MB-435 melanoma) | growth (SW-620 colon) | growth (MCF7 breast) | growth (HCT-116 colon) | growth (HCC-2998 colon) | growth (KM12 colon)
O=C(/C=C/c1c[nH]c2ccccc12)c1cc2ccccc2o1 | 41.1% | 60.1% | 99.3% | 101% | 101% | 103% | 88.2% | 93.3% | 100% | 99.9% | 82.8% | 79.6% | 92.1% | 95.2% | 65.9% | 62% | 105% | 75.7%
CC(=O)c1cc(Nc2cc(C)nc(N)n2)cc(C(C)=O)c1 | 35.8% | 100% | 98.8% | 91.6% | 108% | 116% | 91.7% | 112% | 94.6% | 94% | 85.9% | 98.7% | 117% | 92.2% | 110% | 97% | 51.9% | 97.3%
FC(F)(F)c1cccc(-c2[nH]ncc2-c2nnnn2-c2ccccc2)c1 | 25.6% | 29.6% | 58.9% | 69.6% | 66.4% | 55.4% | 56.2% | 48.4% | 43.6% | 12.2% | 44.9% | 42.8% | -7.25% (active) | 16.5% | 24.1% | 20.7% | 31.1% | 23.9%
O=C1C(=O)c2ccccc2C(O)=C1CCCc1ccc(C2CCCC2)cc1 | -49.3% (active) | 7.4% (active) | 31.7% | 24.9% | 23.4% | 55% | 50.8% | 39.3% | 31.7% | 37.6% | 59.8% | 40.3% | 42% | 24.3% | 33.3% | 16.6% | 36.7% | 27.6%
CC1=C(C)C(=O)C(C(C)C2=C(C)C(=O)C(C)=C(C)C2=O)=C(C)C1=O | 56% | 50.5% | 99.1% | 44% | 104% | 98.1% | 2.57% (active) | 150% | 77.9% | 91.9% | 91.6% | 83.5% | 98.1% | 107% | 102% | 71.2% | 23.4% | 88.8%
COc1ccc(Cn2cc3c(c2-c2ccccc2)CCc2cnoc2-3)cc1N | 11.8% | 23.5% | 30% | 54.5% | 44.5% | -4.08% (active) | 3.29% (active) | -19.5% (active) | 10.4% | -1.43% (active) | 37.2% | 36.2% | -27.9% (active) | 23.5% | 16% | 9.53% (active) | -1.21% (active) | 6.52% (active)
CCOC(=O)CCCCCCCCC(=O)OCC | 106% | 108% | 106% | 112% | 111% | 106% | 105% | 106% | 110% | 101% | 89.6% | 109% | 112% | 107% | 102% | 110% | 98.4% | 105%
N/C(=N\O)c1ccncc1 | 108% | 110% | 102% | 102% | 103% | 106% | 105% | 105% | 110% | 102% | 102% | 98.3% | 100% | 105% | 97.2% | 102% | 95.8% | 102%

— PubChem BioAssay (NCI)
